# Experimental data published in PubChem BioAssay (NCATS).
# Inconclusive results are not listed. A call without a number means that no potency is given here. Activity calls are given as the source filed them. Calls follow the shape of the dose curve; as a rule, active = well fitted inhibition curve with a large enough effect; inconclusive = small, poorly fitted or top-dose-only effect; inactive = flat fitted curve, though single readings scatter.
# Tested on: Zika virus NS2B-NS3 protease
# Assay: Primary screen GU AMC qHTS for Zika virus inhibitors (AID 1347154); also: nearly all actives have a fitted effect of over 70% in size
# Conditions: Zika NS2B-NS3 unlinked protease, AMC fluorogenic substrate; series mostly up to 54.1 µM
# Source text: Avindra Nath, Ph.D., National Institute of Neurological Disorders and Stroke (NINDS), Bethesda, MD
# Radhakrishnan Padmanabhan, Ph.D., Georgetown University (GU), Washington D.C.
# Zika Virus causes congenital defects, including microcephaly and is associated with Guillain-Barre syndrome, eningoencephalitis and myelitis in infected adult. […] Using a target-based approach, we hope to establish a screening paradigm to uncover novel, cell-active NS2B-NS3 protease (Zika Virus) specific inhibitors from NCATS' collection of small molecules using qHTS.
# Early Translation Branch (ETB)
# National Center for Advancing Translational Sciences (NCATS), Rockville, MD
# National Institute of Health (NIH), Bethesda, Maryland
# Padmanabhan lab provided the NS2B hydrophilic domain and NS3 protease domain in a noncovalent complex used for the unlinked assay. Control compound aprotinin is obtained from Thermo Scientific (#78432; Waltham, Massachusetts). NS2B-NS3 AMC substrate (Bz-Nle-Lys-Arg-Arg-AMC; Nle-KRR-AMC) purchased from Bachem (#I-1995; Torrance, CA). Ac-VKTGKR-AMC purchased from Genscript or Bachem, Ac-FAAGKR-AMC purchased from Genscript, Ac-GLVKRR-AMC purchased from Genscript, Ac-LKKR-AMC purchased from Genscript.
# GU AMC unlinked NS2B-NS3 protease qHTS protocol
# Briefly, 3 microL of Zika virus unlinked NS2B-NS3 protease (25 nM for linked final concentration), in assay buffer (10 mM Tris-HCl pH 8.0 with 0.01% Tween 20) was dispensed into a 1,536-well solid-bottom black plate (Greiner Bio One, Monroe, NC). […] Plates were then read immediately on a ViewLux High-throughput CCD imager (PerkinElmer, Waltham, MA) equipped with standard UV fluorescence optics (340(30) nm excitation, 450(20) nm emission) then incubated (room temperature, protected from light) for 15 minutes (~20% conversion). The change in fluorescence intensity over the 15-minute reaction period was normalized against no-inhibitor and no-enzyme controls and the resulting percent inhibition data were fitted to a 4-parameter Hill equation. Aprotinin was used as the intraplate control.
# Potency is read from the fitted curve at half-maximal effect.
row,SMILES,Potency
1,CCCCCN=C(N)N/N=C/c1c[nH]c2ccc(OC)cc12,inactive
2,NS(=O)(=O)c1ccc(Cl)c(S(N)(=O)=O)c1,inactive
3,O=C(O)CCNC(=O)c1ccccc1,inactive
4,CC(C)Nc1cccnc1N1CCN(C(=O)c2cc3cc(NS(C)(=O)=O)ccc3[nH]2)CC1,inactive
5,CC[N+](C)(CC)CCOC(=O)C(O)(c1ccccc1)C1CCCCC1 (stereo not given),inactive
6,O=C(Oc1cccc2cccnc12)c1ccccc1,inactive
7,O=C(O)CCc1nc2ccccc2[nH]1,inactive
8,CCN(CC)CCOc1ccc2c(c1)C(=O)c1cc(OCCN(CC)CC)ccc1-2,inactive
9,Nc1ccc(S(=O)(=O)Nc2cnc3ccccc3n2)cc1,inactive
10,CN(C)CCC[C@@]1(c2ccc(F)cc2)OCc2cc(C#N)ccc21,inactive
11,CC(=O)OCC1=C(C(=O)O)N2C(=O)[C@@H](NC(=O)CSc3ccncc3)[C@H]2SC1,inactive
12,CC(C)NCC(O)c1ccc2ccccc2c1 (stereo not given),inactive
13,Nc1nc(-c2ccccc2)c(Br)c(=O)[nH]1,inactive
14,Oc1ccccc1C=NCc1ccccc1,inactive
15,CCCCNc1ccc(C(=O)OCCOCCOCCOCCOCCOCCOCCOCCOCCOC)cc1,inactive
16,CC(C)(C)NCC(O)COc1cccc2c1C[C@H](O)[C@H](O)C2 (stereo not given in full),inactive
17,CCN(CC)CCNC(=O)COc1ccc(OC)cc1,inactive
18,N[C@H](C(=O)O)[C@@H](O)c1ccc(O)c(O)c1,12.8 µM (active)
19,COc1cc(N)c(Cl)cc1C(=O)NC1CCN(Cc2ccccc2)CC1,inactive
20,CN1CCC[C@@H]1CCO[C@](C)(c1ccccc1)c1ccc(Cl)cc1,inactive

row,SMILES,Potency
1,CCN1/C(=C/C=C/c2sc3ccccc3[n+]2CC)Sc2ccccc21,inactive
2,N/C(=N\N=C\c1ccc(Cl)cc1)N/N=C/c1ccc(Cl)cc1,inactive
3,CC(=O)Nc1ccc(CC(=O)O)cc1,inactive
4,Cc1cc(C)cc(OCC2CNC(=O)O2)c1 (stereo not given),inactive
5,COc1cc(NS(=O)(=O)c2ccc(N)cc2)ncn1,inactive
6,OCc1ccccn1,inactive
7,Cc1c(-c2ccccc2)oc2c(C(=O)OCCN3CCCCC3)cccc2c1=O,inactive
8,O=C(NCCc1c[nH]c2ccccc12)c1cccnc1,inactive
9,CCCCC(CC)COC(=O)/C=C/c1ccc(OC)cc1 (stereo not given),inactive
10,CC(=O)Nc1ccc(OCC(O)CNC(C)C)cc1 (stereo not given),inactive
11,CCN(CC)CCOC(=O)C1(c2ccccc2)CCCC1,inactive
12,CCNC(=O)/C=C/c1cccc(Br)c1,inactive
13,O[C@@H](c1cc(C(F)(F)F)nc2c(C(F)(F)F)cccc12)[C@H]1CCCCN1,inactive
14,C[C@H]1[C@H]2CC[C@H]3[C@@H]4CC=C5C[C@@H](N(C)C)CC[C@]5(C)[C@H]4CC[C@]23CN1C,inactive
15,N#C/C(=C1\SCC(c2ccccc2Cl)S1)n1ccnc1 (stereo not given),inactive
16,C[C@]12CCC(=O)C=C1C=C[C@@H]1[C@@H]2CC[C@@]2(C)[C@H]1CC[C@@]21CCC(=O)O1,inactive
17,COc1ccc(C(Cl)=C(c2ccc(OC)cc2)c2ccc(OC)cc2)cc1,inactive
18,C[C@H]1O[C@@H](O[C@H]2CC[C@@]3(C)[C@H](CC[C@@H]4[C@@H]3C[C@@H](O)[C@]3(C)[C@@H](C5=CC(=O)OC5)CC[C@]43O)C2)C[C@H](O)[C@@H]1O[C@H]1C[C@H](O)[C@H](O[C@H]2C[C@H](O)[C@H](O[C@@H]3O[C@H](CO)[C@@H](O)[C@H](O)[C@H]3O)[C@@H](C)O2)[C@@H](C)O1,inactive
19,Nc1nc(N)c(-c2ccccc2)s1,inactive
20,CC(C)(C)NC[C@H](O)COc1cccc2c1CCCC2=O,inactive
